In all, about 69,000 compounds went through this assay and about 8,600 (12%) showed an effect of 50% or more. Many of the other results were omitted from the sample, so strong results are more common in it than they were.

This assay relates to Plasmodium berghei. The assay can be described thus: Screen against P. berghei liver stage (PbLuc), transformed with Luciferase, at 10uM. Type of assay: functional, HepG2. Particulars: tested at 10 uM.
Turning to `Cc1nccn1[C@@H]1CC[C@@H](NC(=O)CCCn2cccn2)[C@H]1O`, the INHIBITION came to 4.13%.

For `CN(C)c1ncccc1CNC(=O)N1CCCC1CN1CCCC1` (stereo unspecified), the INHIBITION amounted to 57.8%. For `Cc1cnn(CC2CN(CC(=O)Nc3nccs3)CCO2)c1` (stereo unspecified), the INHIBITION worked out at 29.6%. As for `COc1ccc(-c2nnc(SCC(=O)NCC(C)C)[nH]2)c(OC)c1`, the figure is -30.8%.

Regarding `Cc1ccc(C(=O)N2CC3(CCNCC3)c3cc(Cl)ccc32)cn1`, the INHIBITION was determined as 5.04%.

As to `CCC(C)N1CCC2(CC1)CN(c1cncnc1)C(=O)CO2` (stereo unspecified), the INHIBITION was 3.25%.

As for `c1ncn(Cc2cn3c(n2)CN(CC2CCCCC2)CC3)n1`, the INHIBITION is on record as -10.3%.

In the case of `CC(C)c1ccc(NS(=O)(=O)C=c2[nH]c(=O)n3cccc3c2=O)cc1`, the INHIBITION is -26.1%. In the case of `O=C(CSCC1CC1)N1CCCC2(CCC(=O)N(CC3CC3)C2)C1` (stereo unspecified), the INHIBITION turned out to be 32.1%.

With `COc1ncc(C2(O)CCN(Cc3cc(F)ccc3F)CC2)c(OC)n1`, the INHIBITION is given as 24.8%.

With `Cc1nc(CSCCC(=O)NCC(=O)NC(C)C)cs1`, the INHIBITION was found to be 29.4%. As for `COc1cccc(NC(=O)NCc2cnn(C)c2)c1`, the figure is 13%; as for `O=C(CCc1cccc(Cl)c1)NS(=O)(=O)Cc1ccon1`, 35.1%; as for `CN(Cc1cccs1)S(=O)(=O)c1ccc(C(F)(F)F)nc1`, 35.1%. For `Cc1ccccc1CN(CCN(C)C)Cc1ccc(O)c(C(=O)O)c1`, the INHIBITION was determined as 29.2%. Regarding `CS(=O)(=O)c1ccc(NCc2ccccc2)cn1`, the INHIBITION is recorded as 27.3%. As for `O=C(NS(=O)(=O)c1cnn(-c2ccccc2F)c1)c1ccoc1`, the figure is -17.4%; as for `O=C(CCCNc1ncccn1)N1CCCC(n2cccn2)C1` (stereo unspecified), 8.48%. As for `CC(=O)N(CCc1ccccc1)CC(=O)Nc1ccccc1C#N`, the figure is 45.8%; as for `CN(C)C[C@H]1OC[C@@H]2CN(C(=O)NCc3cccc(F)c3)CC[C@@H]21`, 24.9%. As for `Cc1nn2c(N3CCCC(C(N)=O)C3)cc(-c3ccccc3)nc2c1C` (stereo unspecified), the figure is -32.2%. Consider `CN(C)C1CCN(C(=O)Cc2csc(-c3ncccn3)n2)CC1`, for which the INHIBITION is listed as -31.3%. The same measure for `CSCCCN(CCN1CCOCC1)Cc1ccco1`: 45.8%; for `COc1cccc(CN2CCN(c3cccc(C(C)C)n3)CC2)c1F`: -26.1%; for `Cc1cc(C(=O)N2CCC3(CC2)CC(c2cccnc2)C(=O)N3)no1` (stereo unspecified): -31.3%.

With `CC(=O)N(Cc1ncc(C)o1)C1CCN(Cc2nccn2C)C1` (stereo unspecified), the INHIBITION is given as 11.45%.

For the compound `Cc1nc(CSCCC(=O)Nc2cccc(N3CCNC3=O)c2)cs1`, the INHIBITION is -24.6%. As for `O=C(Cc1ccc(F)c(Br)c1)N1CCN(CCO)CC1`, the figure is 66.7%.

In the case of `CN(C)S(=O)(=O)c1csc(C(=O)N2CCC(C(N)=O)CC2)c1`, the INHIBITION amounted to 60.1%. `O=C(CCc1nccs1)N1CCN(c2ncccn2)CC1`: the INHIBITION turned out to be 26.1%. As for `Cc1noc(C)c1CN1CCC2(CC1)NC(=O)CC2c1cnn(C)c1` (stereo unspecified), the figure is 12.5%. As for `Cc1ccc(CN2CCC3(CC2)C(=O)N(CC(C)C)CCN3C)o1`, the figure is 39.5%; as for `Cc1ccc(-c2cn[nH]c2C2CCCN(c3cc(N)ncn3)C2)cc1` (stereo unspecified), 75.4%.

`c1cc(CN2CCCC(c3noc(C4CC4)n3)C2)no1` (stereo unspecified): the INHIBITION stood at 51.6%. As for `O=C1CC2(CCCC2)CC(=O)N1Cc1ncccn1`, the figure is 29.4%. As for `CN1CCC2(C=C(C(=O)N(C)C)c3ccccc32)CC1`, the INHIBITION is reported as 63.8%. The same measure for `Cc1nn(-c2ccccc2)nc1C(=O)NCC(c1ccsc1)N(C)C` (stereo unspecified): 57.2%; for `CN(Cc1nc(Cc2cccc(F)c2)no1)C1CCOCC1`: -24.2%. As for `Cc1nnc(CN2CCCC(c3noc(C4CC4)n3)C2)o1` (stereo unspecified), the figure is -36.3%. The same measure for `CCC(=O)NC1CCCN(Cc2ccc(-n3ccnc3)cc2)C1` (stereo unspecified): 41.5%. `N#Cc1cccc(N2CCC3(CC2)Nc2ccccc2NC3=O)n1`: the INHIBITION is on record as 14.3%. As for `Cn1ncc2c(N[C@@H]3CS(=O)(=O)C[C@H]3O)nc(C(C)(C)C)nc21`, the figure is 54.4%; as for `CCN1CC(C(=O)NCCc2csc(-c3ccncc3)n2)CCC1=O` (stereo unspecified), 1.86%.

In the case of `CC(C)c1nn(C)c(N(C)C)c1CNCCC(=O)NC1CCCC1`, the INHIBITION is on record as 35.8%. The same measure for `COC(C)c1cccc(NC(=O)N(CCC#N)Cc2ccccn2)c1` (stereo unspecified): 27.8%. As for `COc1ccc(C)cc1NC(=O)Nc1cnc(N2CCOCC2)nc1`, the figure is 50.2%. In the case of `Cc1nc2n(n1)CC(NCc1cnn(-c3ccccc3)n1)CC2` (stereo unspecified), the INHIBITION worked out at -39.4%. The same measure for `COCCN1CCCC1c1nccnc1Nc1nccs1` (stereo unspecified): 61.9%; for `COc1cccc(S(=O)(=O)NC(=O)COC2CCCCC2)c1`: 1.78%.

As for `CC(=O)N1CCSCC1c1ccc(C)o1` (stereo unspecified), the INHIBITION is -13.8%.

For `Cc1ccc([C@@H]2CN(C(=O)c3ccccc3C)C[C@H]2N(C)C)cc1`, the INHIBITION was 39.5%. The same measure for `COCCCNc1nccc(-c2c[nH][nH]c2=O)n1`: 15.2%. As to `COCc1cccc(CNCc2c(C)nn(C)c2N2CCOCC2)c1`, the INHIBITION is reported as 27.4%. As for `CN(C(=O)CC1=CCCCC1)C1CCCN(C2Cc3ccccc3C2)C1` (stereo unspecified), the figure is 28.3%; as for `COC(=O)COc1ccc(-c2noc(C3CCCO3)n2)cc1` (stereo unspecified), 8.59%. As for `Cn1nc(C(=O)NCc2ccc(Cl)cc2)c2c1CCS(=O)(=O)C2`, the figure is 53.2%; as for `NC(=O)c1cccc(CCNCc2cnc(-c3cccs3)s2)c1`, 74%. For the compound `CCc1nc(CN2CCOC(Cn3cncn3)C2)no1` (stereo unspecified), the INHIBITION came to -7.31%.

Regarding `O=C(N1CCCO1)[C@@]12CCO[C@@H]1CCN(Cc1ccsc1)C2`, the INHIBITION was 14.5%. As for `COc1cccc(N2CCN(C(C(=O)O)c3ccc(OC)nc3)CC2)c1` (stereo unspecified), the figure is 65.7%; as for `COCc1cccc(CNCc2c(C)nn(C)c2N(C)C)c1`, 44.3%; as for `O=C(CCNc1ncccn1)N1CCCC(n2ccnc2)C1` (stereo unspecified), 21.1%. As for `Cc1ccc(CN2CC[C@@H](NC(=O)c3cccnc3)[C@H](O)C2)o1`, the figure is 31.1%; as for `Cc1oc(C)c(C(=O)NCc2cccnc2)c1C`, -8.75%. As for `CCc1cnc(C)nc1N1CCC(Cc2cccc(C(=O)O)c2)C1` (stereo unspecified), the figure is 47.2%; as for `C1CN(CC2CC2)C(COCC2CC2)c2nnn(CC3CC3)c21` (stereo unspecified), 15.6%. On to `CN(C)CC(=O)N1CCC2(CCN(Cc3cccc(F)c3)CC2)C1`, for which the INHIBITION came to 9.97%. The same measure for `COc1cc(CNC(=O)N(Cc2ccc(F)cc2F)C2CC2)ccn1`: -15.5%. For the compound `NS(=O)(=O)c1cnc(NCC2(c3ccccc3)CCC2)s1`, the INHIBITION is 9.37%. As for `Cc1ccccc1OC1CCN(CC(=O)Nc2ccn(C)n2)CC1`, the INHIBITION is 15.1%.

Turning to `COCCNC(=O)[C@H]1C[C@@H]2CCN(c3ncccn3)C[C@@H]2O1`, the INHIBITION was determined as 25.3%. The same measure for `O=C(C[S+]([O-])Cc1ccc(F)cc1)N1CCc2sccc2C1` (stereo unspecified): 80.3%; for `O=C(c1sccc1C1CC1)N1CCN(CC(F)(F)F)CC1`: 27.6%.

For the compound `Cc1csc2ncc(-c3ccnc(N4CCC[C@H](C(N)=O)C4)n3)c(=O)n12`, the INHIBITION is 64.9%. As for `O=S(=O)(c1ccccc1)N1CCCC1c1cc[nH]n1` (stereo unspecified), the figure is 18.9%; as for `CCC(=O)Nc1ccc(OCC(=O)N(C)C(C)c2ccon2)cc1` (stereo unspecified), 10.7%; as for `CNC(=O)[C@@H]1C[C@@H](NC(=O)Cc2cccs2)CN1C1CCOCC1`, 23.5%. In the case of `NCC(c1ccccc1)N1CCc2sccc2C1` (stereo unspecified), the INHIBITION is -41.8%. With `Cc1nc(CNC(=O)NCC2(C)CCCc3ccccc32)no1` (stereo unspecified), the INHIBITION turned out to be -21.9%. The same measure for `CC(C)CC(O)C1CCN(C(=O)c2coc(CN3CCOCC3)c2)CC1` (stereo unspecified): 16.7%; for `Cc1cccc(C)c1OCCCN1CCN(CC2CCCO2)CC1` (stereo unspecified): 67.1%. The same measure for `CN(Cc1ccc(C#N)cc1)Cn1nccc1-c1cccnc1`: 50.5%; for `Cc1ncc(-c2ccnc(N3CCCCCC3)n2)c(-c2cccnc2)n1`: 12.7%. The same measure for `COc1ccc(Oc2ncccc2C(F)(F)F)cc1CN1CCCC1`: 66.6%; for `COCCNC(=O)NC(=O)CNc1c(F)cccc1N1CCCC1`: -32.5%.

Consider `Fc1ccc(C2CN(c3ncnc4nc[nH]c34)CCO2)cc1` (stereo unspecified), for which the INHIBITION was -28.6%.

Consider `CC1=CCN(C(=O)Nc2ccccc2N2CCOC2=O)CC1`, for which the INHIBITION is 32.5%. As for `c1cc2c(cc1CN1CCC(Cc3noc(C4CC4)n3)CC1)OCCO2`, the figure is -5.26%. Take `COc1c(C)cnc(CN2CCCC(Cn3nc(C)nc3C)C2)c1C` (stereo unspecified): the INHIBITION is given as -1.14%. As for `CC(C)OCc1cccc(CNc2cnn(C)c(=O)c2Cl)c1`, the figure is 85.2%; as for `Cc1cc(N)nc(C2(C)CCCN2C(=O)c2cnccn2)n1` (stereo unspecified), 17.1%; as for `COC(=O)c1cccn1C1CCN(C(=O)c2c(C)noc2C)CC1`, 36.1%. As for `CC(C(=O)NCCCN1CCOCC1)n1cncn1` (stereo unspecified), the figure is -22.9%; as for `CC(NC(=O)NCCc1nc(C(F)(F)F)cs1)C(=O)N(C)C` (stereo unspecified), -15.5%. The same measure for `Cc1cc(C)cc(NC(=O)Nc2c(O)c3ccccc3oc2=O)c1`: 59.8%.

`COc1cc(N2CCC3(CCN(C(=O)c4cccnc4)CC3)C2)ncn1`: the INHIBITION worked out at -3.77%.

Take `COc1cccc(-c2cc(C(=O)NCCCC(F)(F)F)[nH]n2)c1`: the INHIBITION came out at -16%. As for `Cc1nc(Nc2cnccn2)cc(C2CCCN2C2CCOCC2)n1` (stereo unspecified), the figure is 25.6%. The same measure for `Cn1ccc2c(C(=O)N3CCCC3c3noc(C4CC4)n3)cccc21` (stereo unspecified): 19.2%. As for `Cc1ccccc1-n1c(C)cc(=O)[nH]c1=O`, the figure is 33.4%; as for `Cc1csc(CN2CC[C@@](O)(C3CCOCC3)[C@H](C)C2)n1`, 9.55%.

Source of the values: ChEMBL document CHEMBL4513216, “Probing the Open Global Health Chemical Diversity Library for Multistage-Active Starting Points for Next-Generation Antimalarials” (ACS Infect Dis, 2020).
